# Compound activity (PubChem)
# In the library only some 11% were active in any assay of this set; here they are far more common.
# JMJD2A Tudor: blocks the human JMJD2A Tudor domain. Potency, µM (highest dose often 114 µM), for inactives: at the top dose activity change, negative = inhibition, usual class: inhibitors. actives 4.4% (n = 390,000). AlphaScreen JMJD2A-Tudor / H3K4me3 peptide binding; also: % is scaled to controls: 0 for no effect and ±100 for the full control effect; nearly all actives have a fitted effect of over 50% in size
# G9a block: inhibitors of human histone lysine methyltransferase G9a. Q96KQ7. G9a H3K9 monomethylation, AlphaScreen, 2 h. Potency, µM (series often up to 102 µM), inactives show top-dose activity, negative = inhibition, hits mostly inhibitors. actives 8.8% (n = 350,000); also: % is scaled to controls: 0 for no effect and ±100 for the full control effect; nearly all actives have a fitted effect of over 75% in size
#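 Methyltransferase reactions run at room temperature for 2 h (20 nM enzyme, 500 nM biotin-H3K9 peptide, 20 uM SAM) after a 15 min compound preincubation; product detected by AlphaScreen beads and anti-H3K9me1 antibody.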
# BAZ2B block: inhibitors of human BAZ2B bromodomain. AlphaScreen BAZ2B-H3K14Ac peptide displacement. actives 4.4% (n = 360,000). Potency, µM (doses to about 114 µM), inactives show at the top dose activity change, negative = inhibition, usual class: inhibitors. AID 504333; also: % is scaled to controls: 0 for no effect and ±100 for the full control effect; nearly all actives have a fitted effect of over 60% in size
# Target sequence (Q9UIF8 whole entry, looked up): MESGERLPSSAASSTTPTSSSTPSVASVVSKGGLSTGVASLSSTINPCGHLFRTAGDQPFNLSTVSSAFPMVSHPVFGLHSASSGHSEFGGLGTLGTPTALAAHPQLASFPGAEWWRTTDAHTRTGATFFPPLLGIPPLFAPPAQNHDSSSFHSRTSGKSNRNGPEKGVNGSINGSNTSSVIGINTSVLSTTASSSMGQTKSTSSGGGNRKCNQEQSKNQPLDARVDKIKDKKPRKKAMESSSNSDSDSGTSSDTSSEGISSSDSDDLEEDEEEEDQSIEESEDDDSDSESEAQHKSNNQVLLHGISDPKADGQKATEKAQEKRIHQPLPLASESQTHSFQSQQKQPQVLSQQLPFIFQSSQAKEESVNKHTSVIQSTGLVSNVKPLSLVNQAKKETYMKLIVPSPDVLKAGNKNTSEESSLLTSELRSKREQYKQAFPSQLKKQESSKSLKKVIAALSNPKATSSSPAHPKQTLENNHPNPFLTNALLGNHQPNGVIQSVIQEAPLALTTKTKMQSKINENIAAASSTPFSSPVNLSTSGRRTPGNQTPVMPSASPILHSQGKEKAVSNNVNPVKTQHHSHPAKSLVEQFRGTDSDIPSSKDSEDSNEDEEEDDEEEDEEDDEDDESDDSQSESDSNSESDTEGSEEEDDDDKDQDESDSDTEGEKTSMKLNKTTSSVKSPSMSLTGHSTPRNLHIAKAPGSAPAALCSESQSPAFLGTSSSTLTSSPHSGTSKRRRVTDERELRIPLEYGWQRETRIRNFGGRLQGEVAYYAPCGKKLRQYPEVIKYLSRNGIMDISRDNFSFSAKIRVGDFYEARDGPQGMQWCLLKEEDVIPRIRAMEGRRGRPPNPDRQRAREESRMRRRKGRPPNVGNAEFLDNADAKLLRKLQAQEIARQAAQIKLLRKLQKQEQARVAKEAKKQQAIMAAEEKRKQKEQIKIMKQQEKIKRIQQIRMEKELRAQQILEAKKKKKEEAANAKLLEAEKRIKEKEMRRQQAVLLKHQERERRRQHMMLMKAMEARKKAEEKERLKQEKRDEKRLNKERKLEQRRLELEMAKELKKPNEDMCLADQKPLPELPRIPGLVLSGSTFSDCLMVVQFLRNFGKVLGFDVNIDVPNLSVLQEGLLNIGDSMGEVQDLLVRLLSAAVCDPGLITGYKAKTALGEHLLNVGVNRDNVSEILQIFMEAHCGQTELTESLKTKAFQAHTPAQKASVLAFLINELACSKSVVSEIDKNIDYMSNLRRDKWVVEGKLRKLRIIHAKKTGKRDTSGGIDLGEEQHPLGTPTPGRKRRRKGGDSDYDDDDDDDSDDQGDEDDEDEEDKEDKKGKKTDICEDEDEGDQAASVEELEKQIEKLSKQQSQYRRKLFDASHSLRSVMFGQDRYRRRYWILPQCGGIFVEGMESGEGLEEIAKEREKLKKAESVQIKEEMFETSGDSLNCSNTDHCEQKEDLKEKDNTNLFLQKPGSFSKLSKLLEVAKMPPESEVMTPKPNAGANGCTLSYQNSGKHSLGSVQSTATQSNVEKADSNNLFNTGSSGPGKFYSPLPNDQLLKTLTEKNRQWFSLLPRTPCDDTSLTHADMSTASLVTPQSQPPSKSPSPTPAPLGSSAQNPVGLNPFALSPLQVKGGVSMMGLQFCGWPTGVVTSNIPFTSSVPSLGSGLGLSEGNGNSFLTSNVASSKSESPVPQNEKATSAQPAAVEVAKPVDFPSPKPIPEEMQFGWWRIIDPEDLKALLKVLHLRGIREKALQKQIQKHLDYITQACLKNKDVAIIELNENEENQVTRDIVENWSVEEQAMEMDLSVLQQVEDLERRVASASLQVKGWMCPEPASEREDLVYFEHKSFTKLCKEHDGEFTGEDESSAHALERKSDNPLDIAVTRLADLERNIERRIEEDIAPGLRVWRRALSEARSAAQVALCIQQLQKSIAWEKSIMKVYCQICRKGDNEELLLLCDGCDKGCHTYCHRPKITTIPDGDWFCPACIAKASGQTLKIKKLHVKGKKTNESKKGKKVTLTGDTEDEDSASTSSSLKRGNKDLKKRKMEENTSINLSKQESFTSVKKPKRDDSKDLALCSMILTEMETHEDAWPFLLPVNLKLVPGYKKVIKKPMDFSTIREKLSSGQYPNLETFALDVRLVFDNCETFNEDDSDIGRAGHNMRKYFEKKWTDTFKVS
#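 Protein-peptide AlphaScreen: BAZ2B 50 nM, b-H3K14Ac 50 nM, 1x PBS pH 7.4 + 0.01% Tween-20. Preincubation 30 min RT; cpd 30 min RT (top 110 uM); beads 20 min RT, light-protected.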
# L3MBTL1 block: L3MBTL1 (human) inhibition; Q9Y468; AlphaScreen L3MBTL1–H3K9me1 peptide binding; Potency, µM (highest dose often 57.1 µM), inactives show at the highest dose activity, negative = inhibition, actives largely listed as inhibitors; actives 0.66% (n = 230,000); AID 485360; also: % is scaled to controls: 0 for no effect and ±100 for the full control effect; nearly all actives have a fitted effect of over 60% in size
#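 L3MBTL1 50 nM + b-AHA-H3(1-15)K9me1 75 nM, 30 min RT; compound added, 30 min RT; streptavidin donor/Ni-chelate acceptor beads 10 ug/mL each final, 30 min RT dark; AlphaScreen read.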
# HP1b binding inh: HP1-beta chromodomain-methylated histone interaction inhibition; AID 540317; AlphaScreen HP1-beta / biotin-H3K9me3 peptide binding; actives 0.56% (n = 390,000); Potency, µM (doses to about 114 µM), for inactives: at the top dose activity change, negative = inhibition, actives largely listed as inhibitors; P83916; also: nearly all actives have a fitted effect of over 70% in size
#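 AlphaScreen: HP1-beta (50 nM) preformed 30 min with biotin-H3(1-18)K9me3 peptide (50 nM) in PBS pH 7.4, 0.01% Tween-20. Compound added for 30 min at RT, then streptavidin donor/nickel chelate acceptor beads (10 ug/mL) for 30 min.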
# Starred values were filed as active, the others as inactive; ? = inconclusive; · = no result given; [ ] = dose if it differs, or a comment. Calls follow the shape of the dose curve; as a rule, active = well fitted inhibition curve with a large enough effect; inconclusive = small, poorly fitted or top-dose-only effect; inactive = no such curve, though single readings can be large or run the other way. Potency is read from the fitted curve at half-maximal effect.
SMILES,JMJD2A Tudor,G9a block,BAZ2B block,L3MBTL1 block,HP1b binding inh
C/C(=N/NC(=O)c1ccncc1)c1cc2ccc(O)cc2oc1=O,-32%,-4%[59 µM],79µM*,-4%,24%
O=S1(=O)N=C(c2ccccc2)C=C(c2ccccc2)N1,-30%,·,·,2%,13%
COc1ccc(S(=O)(=O)N(CC(=O)NCCc2ccccc2)c2ccc(Cl)cc2)cc1,-21%,16µM*,-3%,·,-8%
Cc1cc(=O)oc2cc(NC(=S)NCc3ccccn3)ccc12,-18%,40µM*,?,5%[11.4 µM],26%
CCOc1ccc(S(=O)(=O)Nc2ncn[nH]2)cc1,-7%,21%,-1%,·,9%
CC(=O)Nc1cccc(NC(=O)c2c(-c3ccccc3)c(-c3ccccc3)nn(C)c2=O)c1,-18%,-1%[59 µM],-10%,·,21%
CC(=O)c1cccc(CN2CCC(CO)(CCCc3ccccc3)CC2)c1,-13%,·,-2%,?,40%
N#CCCN/N=C(\Cc1nc2ccccc2[nH]1)c1ccccc1,-31%,50µM*,-19%,·,-6%
CCOc1ccccc1-n1c(CN2CCN(C(=O)c3ccco3)CC2)nc2ccccc2c1=O,-13%,14µM*,-26%,-13%[11.4 µM],34%
O=c1c(-c2cc(F)cc(F)c2)nc2cnc(N3CCNCC3)nc2n1Cc1cccs1,·,9%[12.7 µM],·,·,·
COc1nccnc1NS(=O)(=O)c1ccc(NC(=O)c2cccc(C)c2)cc1,-11%,·,79µM*,6%,15%
COc1ccc(C2C(C(=O)c3sc(C)nc3C)=C(O)C(=O)N2CCN(C)C)cc1OC (stereo not given),-9%,-27%[12.7 µM],4%,1%,53%
Cc1c(-c2n[nH]c(=S)n2-c2ccc(C(F)(F)F)cc2)nnn1-c1ccccc1,?,10µM*,-2%,5%,-6%
N#Cc1nc(Nc2cc(F)cc(F)c2)nc(NC2CCCC2)n1,-12%,·,·,·,·
Cc1cccc(N(CC(=O)NC2CCCC2)C(=O)CS(=O)CC(=O)Nc2ccc3c(c2)OCO3)c1C (stereo not given),-12%[57.1 µM],7.9µM*,-11%,-4%,33%
CC(C)c1ccc(OCc2cc(=O)n3c(-c4ccccc4)csc3n2)cc1,-21%,32%[59 µM],-27%,·,35%
CN(C)CCCNc1c2c(nc3ccccc13)CCC2,-28%,40µM*,-4%,·,38%
O=C(O)c1cc(-c2cccs2)nn1-c1ccccc1,-4%,45µM*,-38%,-10%,28%
Cc1cccc(OCC(=O)Nc2ccc(N3CCCC3)cc2)c1C,?,28µM*,·,-12%,-23%
CC[N+]1(C)CCC(O)(c2ccc(OC)cc2)C(C(=O)c2ccc(OC)cc2)C1 (stereo not given),89µM*,·,·,·,-5%
Cc1ccc(-c2nc(SC(C)C(=O)c3c(N)n(C)c(=O)n(C)c3=O)n[nH]2)cc1 (stereo not given),-10%,45µM*,12%,-3%,23%
Cc1ccc(Cl)cc1N1CCN(c2nc3ccccc3c3nc(-c4cccnc4)nn23)CC1,5%,?,2%,·,18%
Cc1ccccc1NC1=C/C(=N\S(=O)(=O)c2cccs2)c2ccccc2C1=O,6.3µM*,3.2µM*,10µM*,·,?
Cc1ccc2nc(/C(C#N)=C/c3ccc(O)c(O)c3)[nH]c2c1,16µM*,8.9µM*,7.9µM*,·,?
